# Test results from ChEMBL document CHEMBL3988442, “University of Dundee, Small-Polar-MMV Screening Library” (2021).
# Out of some 48,000 compounds screened, about 13,000 (27%) showed an effect of 50% or more. The list shows a part of the results.
# Tested on: Wolbachia pipientis
# Experiment: Anti-Wolbachia Cell-Based Screen
# Format: functional
# Set-up: scale not given: in the data most compounds retested in dose-response had high values
# Conditions: 5 µM
row,SMILES,Percent Effect [%]
1,CN(C)CCN1CCN(Cc2cccs2)Cc2cccnc21.O=C(O)C(F)(F)F.O=C(O)C(F)(F)F.O=C(O)C(F)(F)F,92.36
2,Cl.NC(CC1CCCCC1)c1ccccc1 (centres undefined),-2.613
3,COc1ccc2c(c1)C1(CCNCC1)CC2NC1CC1.Cl.Cl (centres undefined),123.6
4,COc1cc(N2CC[C@@H]3OCCN(C)[C@H]3CC2)ncn1,94.65
5,CO[C@@H]1CCN(S(=O)(=O)N(C)C)[C@@H]2CN(Cc3ccncc3)C[C@@H]21.O=C(O)C(F)(F)F.O=C(O)C(F)(F)F,7.733
6,COc1cc(N2C[C@H]3CN(Cc4ccccn4)C[C@H]3C2)ncn1.O=C(O)C(F)(F)F,127.8
7,CNC(=O)[C@H]1C[C@@H]2CN(Cc3c(C)noc3C)C[C@@H]2N1C(C)=O.O=C(O)C(F)(F)F,-32.47
8,N#Cc1ccc(NC2CCN(c3ncccn3)CC2)cc1C(F)(F)F,-29.96
9,O=C(N[C@H]1COC[C@@H]1N1CCCC1)c1csc(-c2cccs2)n1,103.2
10,CNC(=O)[C@@H]1C[C@H]2CN(c3ncccn3)C[C@H]2N1C(C)C.O=C(O)C(F)(F)F.O=C(O)C(F)(F)F,-5.727
11,CCc1ncc(CN2C[C@H]3CC[C@@H]2CN(C(=O)C2CCC2)C3)cn1,-5.818
12,COCCn1c(C(=O)NC(C(N)=O)C(C)C)cc2ccccc21 (centres undefined),-3.087
13,CN1CCC(N(C)c2ccccc2CNCc2ccco2)CC1,13.84
14,CC(C)NC1CC2(CCNCC2)c2cc(F)ccc21.Cl.Cl (centres undefined),1.689
15,O=c1c2ccccc2cnn1Cc1cncn1C1CC1,94.68
16,O=C(c1c[nH]c(=O)c(Cl)c1)N1C[C@@H]2CC[C@H](C1)N(CC1CCC1)C2,97.45
17,CC(Cc1c(F)cccc1F)NC(=O)CSCC(N)=O (centres undefined),-4.817
18,COCC1CC2(CCN(c3ccccn3)CC2)CN1C(C)C.O=C(O)C(F)(F)F.O=C(O)C(F)(F)F (centres undefined),104.7
19,CCc1cnc(N2CC3(CCN(Cc4ccsc4)C3)C2)nc1.O=C(O)C(F)(F)F,18.1
20,Cc1noc(C)c1CN1CCOC2(CCCN(c3nncs3)C2)C1.O=C(O)C(F)(F)F (centres undefined),-6.2
21,NC(=O)CN1CCCCC1c1ccc(-n2ccnc2)nc1 (centres undefined),114.9
22,CCOCCN1CCO[C@H]2[C@H](OCc3ccccn3)CC[C@@H]21.O=C(O)C(F)(F)F.O=C(O)C(F)(F)F,26.08
23,O=C(O)C(F)(F)F.O=C(O)C(F)(F)F.O=C(O)C(F)(F)F.c1cc(CN2CCCC23CCCN(Cc2ccoc2)C3)ccn1 (centres undefined),6.786

row,SMILES,Percent Effect [%]
1,CN(C)C(=O)CN1CCN(C(=O)Cc2csc(-c3ncccn3)n2)CC1,-5.623
2,CC[C@H]1CN2CC[C@H]1C[C@@H]2CNCc1ccc2c(c1)OCO2,5.104
3,CC(=O)N1CCC(CCNC(C)Cc2ccc(F)cc2)CC1 (centres undefined),3.455
4,Cc1noc(C)c1CN1C[C@@H]2C[C@H](C(=O)NCC3CC3)N(C)[C@@H]2C1.O=C(O)C(F)(F)F.O=C(O)C(F)(F)F,97.39
5,CCc1noc(CN2CCN(C(=O)Cc3ccc(F)cc3)CC2)n1,-6.192
6,O=C(Nc1ccc(Cn2cccn2)cc1)N1CCC2(CC1)OCCO2,-11.32
7,Cc1ccc(CN2CCC3(CC2)C(=O)N(C)c2ccccc23)s1.O=C(O)C(F)(F)F,-4.693
8,Cc1ncsc1CN1C[C@@H]2CCCO[C@@H]2[C@H](Nc2ccccn2)C1.O=C(O)C(F)(F)F.O=C(O)C(F)(F)F,103.9
9,O=C(NC[C@H]1C[C@@H]2CCN1C[C@@H]2CN1CCCCC1)c1ccco1,3.904
10,Cc1ccc(O[C@@H]2C[C@H]3CN(c4ncc(F)cn4)CCN3C2)cc1.O=C(O)C(F)(F)F.O=C(O)C(F)(F)F,83.44
11,CC(C)C(NC(=O)c1ccccc1F)C(=O)N1CCC2(CC1)OCCO2 (centres undefined),-11.28
12,O=C(N[C@H]1COC[C@@H]1N1CCCC1)c1csc(Cc2ccccc2)n1,115.4
13,CCN1C(=O)C2(CCCCC2)NC12CCSCC2,-2.409
14,CCn1ccnc1CN1CCCN(C(=O)Cc2ccccc2C)CC1,129.6
15,Cc1ncsc1CN1C[C@@H](OCc2ccccn2)[C@H]2OCCC[C@H]21.O=C(O)C(F)(F)F.O=C(O)C(F)(F)F.O=C(O)C(F)(F)F,-3.232
16,Cc1ncsc1CN1C[C@@H](OCc2ccncc2)[C@H]2OCCC[C@H]21.O=C(O)C(F)(F)F.O=C(O)C(F)(F)F,-3.825
17,O=C1NC[C@H]2CN(Cc3nccs3)CCN12,4.843
18,Cc1ncc2c(c1C(=O)O)CCN(c1ncc(F)cn1)C2.O=C(O)C(F)(F)F,-15.02
19,CN(C)CCN1C(=O)C2(CCN(CC3CC3)CC2)c2ccccc21.O=C(O)C(F)(F)F.O=C(O)C(F)(F)F,113.1
20,CC(C)=CCN1C[C@H]2CC[C@@H]1CN(C(=O)Cc1c(C)nc(C)[nH]c1=O)C2,-7.395
21,CCc1cc(CN(C)C(=O)CN2CC(c3ccccc3)CC2=O)on1 (centres undefined),-7.018
22,Cc1ncc2c(c1CNC(=O)C1(C)CC1)CCNC2,-5.654
23,CC(C)(C)n1cc(C(=O)NCCCn2ccnc2)c2cccnc21,3.37

row,SMILES,Percent Effect [%]
1,Cc1cccc(CN2C(=O)C[C@H]3[C@@H]2CCN3Cc2nccs2)n1.O=C(O)C(F)(F)F.O=C(O)C(F)(F)F,101.6
2,O=C(O)C(F)(F)F.O=C(O)C(F)(F)F.O=C(O)C(F)(F)F.c1ccc(CN2CC[C@@H]3[C@@H](CO[C@@H]3CNc3ncccn3)C2)nc1,94.77
3,Cc1noc(C)c1CN1CC[C@H]2O[C@@H](C(=O)N3CCCC3)CC[C@H]21.O=C(O)C(F)(F)F,9.45
4,Cc1ccc(CN2CCO[C@H]3[C@@H](OCc4cccnc4)CC[C@@H]32)o1.O=C(O)C(F)(F)F.O=C(O)C(F)(F)F,111.1
5,O=C(CC1CC1)N[C@@H]1CN(Cc2ccncc2)C[C@@H]2CCCO[C@@H]21.O=C(O)C(F)(F)F.O=C(O)C(F)(F)F,-9.965
6,c1cnc(N2CC[C@@H]3[C@@H]2CCN3Cc2cccs2)nc1,-7.885
7,Cc1cccc(CN2CC3C[C@]3(NC(=O)c3ccco3)C2)n1 (some centres undefined),-15.21
8,O=C(NC1CCC1)[C@@H]1C[C@@H]2CCN(Cc3ccncc3)C[C@H]2O1.O=C(O)C(F)(F)F.O=C(O)C(F)(F)F,-10.63
9,Cc1cnc(NCCc2c[nH]cn2)nc1-c1ccnn1C,-2.604
10,Cc1cccc(CO[C@@H]2CC[C@H]3[C@H]2OCCN3Cc2ccsc2)n1.O=C(O)C(F)(F)F.O=C(O)C(F)(F)F,-22.6
11,CCc1nc(CC(=O)N2CCCC2CN2CCCC2)cs1 (centres undefined),-9.906
12,O=C(O)C(F)(F)F.O=C(O)C(F)(F)F.O=C(O)C(F)(F)F.c1ccc(CN2C[C@@H]3CCCO[C@@H]3[C@H](Nc3ccccn3)C2)nc1,-7.621
13,O=C1Nc2ccccc2C12CCCN(Cc1ccncc1)C2 (centres undefined),-10.97
14,COc1ncnc(N)c1CNCCc1ccccc1,127.7
15,Cc1ccc2nc(C)c(C)c(C(=O)N[C@H]3COC[C@@H]3N3CCCC3)c2c1,-0.09991
16,CS(=O)(=O)NC[C@H]1OC[C@@H]2CN(Cc3cccnc3)CC[C@@H]21,117.5
17,CN1CCN(Cc2ccoc2)Cc2cccnc21,-15.03
18,N#Cc1cccnc1NCCNC(=O)N1CCN2CCCCC2C1 (centres undefined),-6.324
19,Cc1csc([C@H]2C[C@H]3CN(Cc4cc(C)on4)CC[C@@H]3O2)n1.O=C(O)C(F)(F)F,122.4
20,Cc1ccc(-c2noc(CC[C@@H]3CCCN4CCCC[C@H]34)n2)nn1,-24.46
21,Cc1cc(CN2C[C@@H]3CCCO[C@@H]3[C@H](NS(C)(=O)=O)C2)no1.O=C(O)C(F)(F)F,-7.292
22,Cc1nc(CC(=O)N2CCCC(N(C)Cc3ccccc3)C2)cs1 (centres undefined),124
23,c1ccc(O[C@@H]2CC[C@H]3[C@H]2OCCN3Cc2ccsc2)nc1,-6.73

row,SMILES,Percent Effect [%]
1,COCCN1CCC2(C1)CN(c1ncc(F)cn1)C2.O=C(O)C(F)(F)F,4.032
2,COC(=O)N1C[C@H]2CC[C@@H]1CN(Cc1ccncc1)C2,-3.604
3,CC[C@H](C)[C@@H](CO)NC(C)Cc1ccccc1F (some centres undefined),127.2
4,CN(C)C(=O)COC[C@H]1CC[C@@H]2[C@@H](CCN2Cc2ccccn2)O1.O=C(O)C(F)(F)F.O=C(O)C(F)(F)F,-0.6188
5,CN(c1ncccc1C#N)C1CCN(CCc2ccccn2)CC1,3.648
6,CCn1ccnc1CN1CCCN(C(=O)Cc2ccc(C)cc2)CC1,110.8
7,COCCNc1nc2c(c(NCc3cnc(C)c(C)c3)n1)CCNCC2,2.827
8,CNC(=O)c1ccc2c(c1)C1(CCN(CC3CC3)CC1)C(=O)N2.O=C(O)C(F)(F)F,108.4
9,CN1CCN(c2ncccn2)CC12CCC(=O)N(CC1CC1)CC2 (centres undefined),-4.361
10,CNC(=O)[C@@H]1[C@H]2CNCCN2C[C@H]1c1ccccc1,84.83
11,FC1(F)CCNCC12CCN(c1ccccn1)C2 (centres undefined),-2.564
12,O=C(CC1CC1)N1C[C@H]2CCN[C@H]2C1,112.4
13,O=C(O)C(F)(F)F.O=C1[C@H]2CN(Cc3cccs3)C[C@H]2CN1c1cncnc1,0.1136
14,c1c[nH]c2nc(C3CCCNC3)nc-2c1 (centres undefined),109
15,Cc1noc(C)c1CN1C[C@H](OCC2CC2)[C@H]2OCCC[C@H]21.O=C(O)C(F)(F)F,2.314
16,O=C(Cc1cccs1)N1C[C@@H]2OCCN(CC3CCCO3)[C@@H]2C1.O=C(O)C(F)(F)F (some centres undefined),-0.9645
17,Cc1oc(-c2ccco2)nc1CC(=O)N1CCN(C2CCC2)CC1,0.04228
18,CCNCCc1nc2cc(F)ccc2[nH]1.Cl,-10.45
19,O=C(NCCc1ccncc1)[C@H]1CC[C@@H]2[C@@H](CCN2CC2CC2)O1.O=C(O)C(F)(F)F.O=C(O)C(F)(F)F,1.654
20,Cc1ccccc1-n1cc(C2=CCN(CCn3cc[nH]c3=O)CC2)cn1,20.16
